Measured values published in PubChem BioAssay (Tox21).
Results filed as inconclusive are left out. Active and inactive are the calls of the source. Unless noted, the call rests on the fitted dose curve; in most records, active means well fitted curve in the direction sought with a large enough effect in the repeat runs; inconclusive means weak or mixed curves; inactive means no such curve, though single readings can be large; an effect the other way counts as inactive or inconclusive.

Tests used:
[1] = qHTS assay for small molecule agonists of the p53 signaling pathway (AID 651631; calls by dose curve; further: nearly all actives have a fitted effect of over 15% in size)
In short: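 Fluorescence intensity from cleaved LiveBLAzer B/G substrate (2 h, room temperature) served as the signal. Beforehand, HCT-116 reporter cells bearing p53 response elements were treated 16 h at 37 °C with DMSO-dissolved compounds.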

[2] = qHTS assay for small molecule agonists of the p53 signaling pathway - cell viability (AID 651633; calls by dose curve;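 further: p53RE-bla HCT reporter cells with a stable beta-lactamase p53 reporter; series mostly up to about 83 µM; nearly all actives have a fitted effect of over 30% in size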)
In short: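 Viability counter-read: CellTiter-Glo luminescence (30 min, room temperature) in the same p53RE-bla plates. These plates had been exposed to compounds for 16 h at 37 C.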

[3] = qHTS assay for small molecules that induce genotoxicity in human embryonic kidney cells expressing luciferase-tagged ATAD5 - cell viability (AID 651634; calls by dose curve; further: nearly all actives have a fitted effect of over 25% in size)
In short: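 HEK293T cells carrying luciferase-tagged ATAD5, 2,000 cells/well, exposed to compound for 15.5 hr at 37C. Viability read as live-cell protease activity by CellTiter-Fluor fluorescence after 30 min at 37C.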

[4] = qHTS assay for small molecule disruptors of the mitochondrial membrane potential - cell viability (AID 720634; calls by dose curve;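 further: human HepG2 liver cancer cells; series mostly up to about 83 µM; nearly all actives have a fitted effect of over 20% in size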)
In short: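 HepG2 cells, 2,000 per well, attached overnight, then treated 1 hr at 37 C, 5% CO2. Viability read as ATP by CellTiter-Glo luminescence after 30 min at room temperature. Read in the same wells as the m-MPI membrane-potential dye assay.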

[5] = qHTS assay to test for compound auto fluorescence at 590 nm (red) in HepG2 cells (AID 720674)
In short: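 1 hr compound incubation on HepG2 cells, 37 C, 5% CO2; plate read ex 540 nm / em 590 nm; intensities reported as Rose Bengal sodium equivalents.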

[6] = qHTS assay to test for compound auto fluorescence at 535 nm (green) in HepG2 cells (AID 720675)
[7] = qHTS assay to test for compound auto fluorescence at 460 nm (blue) in HEK293 cells (AID 720678)
In short: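 Intrinsic compound fluorescence is recorded in live HEK293 cultures after overnight incubation at 37C, 5% CO2, using excitation 405 nm and emission 460 nm. Values are referenced to triamterene.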

[8] = qHTS assay to test for compound auto fluorescence at 590 nm (red) in HEK293 cells (AID 720679)
In short: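 Red autofluorescence, HEK293 cells: 2,000 cells/well; attach 4-5 hr 37C; add 23 nL cpd or DMSO; incubate o/n 37C 5% CO2; read Ex540/Em590; Rose Bengal sodium reference.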

[9] = qHTS assay to test for compound auto fluorescence at 535 nm (green) in HEK293 cells (AID 720680)
[10] = qHTS assay to test for compound auto fluorescence at 460 nm (blue) in HEK293 cell free culture (AID 720681)
In short: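 Blue fluorescence (Ex 405/Em 460 nm, triamterene-equivalent) was read immediately after pin transfer of compound or DMSO into medium (DMEM, 10% FBS) without cells.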

[11] = qHTS assay to test for compound auto fluorescence at 535 nm (green) in HEK293 cell free culture (AID 720682)
In short: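 Intrinsic compound fluorescence is measured in culture medium containing 10% FBS, with excitation at 485 nm and detection at 535 nm, referenced to fluorescein.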

[12] = qHTS assay to test for compound auto fluorescence at 590 nm (red) in HEK293 cell free culture (AID 720683)
In short: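 Red-channel autofluorescence of compounds in culture medium (DMEM, 10% FBS), no cells, measured at 540/590 nm. Rose Bengal sodium is the reference fluorophore for equivalence.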

[13] = qHTS assay to test for compound auto fluorescence at 590 nm (red) in HepG2 cell free culture (AID 720684)
In short: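 Steps: dispense MEM/10% FBS medium, no cells; pin compound or DMSO vehicle; read red channel, Ex/Em 540/590 nm. Output given as Rose Bengal sodium equivalents.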

[14] = qHTS assay to test for compound auto fluorescence at 460 nm (blue) in HepG2 cell free culture (AID 720685)
In short: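 Compound (23 nL) or DMSO pinned into cell-free MEM with 10% FBS; blue fluorescence read at 405/460 nm excitation/emission, expressed as auto-fluorescence equivalency to triamterene.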

[15] = qHTS assay to test for compound auto fluorescence at 535 nm (green) in HepG2 cell free culture (AID 720686)
[16] = qHTS assay to test for compound auto fluorescence at 460 nm (blue) in HepG2 cells (AID 720687)
In short: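 Blue-channel autofluorescence (Ex/Em 405/460 nm, triamterene-equivalent) was measured after 1 hr compound exposure at 37 C, 5% CO2. Cells were HepG2, plated overnight at 37 C in MEM plus 10% FBS.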

[17] = qHTS assay for small molecule disruptors of the mitochondrial membrane potential (AID 720635)
In short: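 Mitochondrial membrane potential tracked with Mito-MPS dye, red aggregates (ex 540/em 590 nm) against green monomers (ex 490/em 535 nm). Compound treatment 1 hr at 37C, dye 30 min in HepG2.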

[18] = target: Glucocorticoid receptor (Homo sapiens) (UniProt P04150); experiment: qHTS assay to identify small molecule agonists of the glucocorticoid receptor (GR) signaling pathway (AID 720691; active means well fitted activation curve with a large enough effect in the signal ratio in the repeat runs, not every such curve was filed as active; the % refers to the signal ratio)
Sequence of Glucocorticoid receptor (Homo sapiens) (P04150 whole entry, looked up): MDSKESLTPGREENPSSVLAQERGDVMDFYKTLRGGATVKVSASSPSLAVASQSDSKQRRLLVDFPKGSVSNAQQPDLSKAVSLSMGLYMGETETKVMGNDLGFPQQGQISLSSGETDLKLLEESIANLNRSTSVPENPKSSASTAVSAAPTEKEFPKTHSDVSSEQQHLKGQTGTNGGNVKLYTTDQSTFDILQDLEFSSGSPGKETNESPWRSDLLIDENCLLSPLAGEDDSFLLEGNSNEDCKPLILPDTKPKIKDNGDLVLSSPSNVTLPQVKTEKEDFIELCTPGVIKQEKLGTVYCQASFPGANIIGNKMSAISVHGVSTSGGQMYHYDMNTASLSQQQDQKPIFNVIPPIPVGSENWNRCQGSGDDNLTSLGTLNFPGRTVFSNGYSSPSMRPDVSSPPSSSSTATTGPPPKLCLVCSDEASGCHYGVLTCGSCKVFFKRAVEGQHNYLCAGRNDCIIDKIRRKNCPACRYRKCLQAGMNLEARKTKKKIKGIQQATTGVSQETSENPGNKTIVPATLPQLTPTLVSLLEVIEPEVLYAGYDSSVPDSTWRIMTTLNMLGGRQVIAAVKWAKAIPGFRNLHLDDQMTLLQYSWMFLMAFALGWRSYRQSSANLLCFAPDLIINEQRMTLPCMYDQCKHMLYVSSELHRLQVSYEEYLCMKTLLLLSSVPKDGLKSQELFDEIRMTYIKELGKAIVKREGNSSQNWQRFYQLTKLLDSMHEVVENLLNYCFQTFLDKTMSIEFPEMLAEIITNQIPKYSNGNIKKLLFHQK
In short: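 GR-bla HeLa cells carrying a GRE-driven beta-lactamase reporter, exposed to compounds for 18 h at 37 C. Reporter activation read as fluorescence after 2 h with LiveBLAzer B/G FRET substrate at room temperature.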

[19] = target: Glucocorticoid receptor (Homo sapiens) (UniProt P04150); experiment: qHTS assay to identify small molecule antagonists of the glucocorticoid receptor (GR) signaling pathway (AID 720692; active means well fitted inhibition curve with a large enough effect in the signal ratio in the repeat runs, not every such curve was filed as active; the % refers to the signal ratio)
In short: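 GR-bla HeLa cells carrying a GRE-driven beta-lactamase reporter received compound after 4 h plating, then dexamethasone (5 nM final). After 18 h at 37C, the FRET substrate was loaded for 2 h at room temperature and fluorescence read.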

[20] = qHTS assay for small molecules that induce genotoxicity in human embryonic kidney cells expressing luciferase-tagged ATAD5 (AID 651632); further: nearly all actives have a fitted effect of over 15% in size
In short: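 HEK293T cells carrying luciferase-tagged ATAD5 were given compound or DMSO vehicle and incubated 16 hr at 37C, 5% CO2. Luciferase activity was read after 30 min at room temperature with Amplite; a rise signals genotoxic stress.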

Measured: Potency

CC(=O)SC[C@@H](C)C(=O)N1CCC[C@H]1C(=O)N[C@@H](Cc1ccccc1)C(=O)O
not listed: [17] | [18] | [19] | [20]
inactive: all other assays above

Cc1ccc2ccccc2n1
not listed: [5] | [19] | [20]
inactive: all other assays above

CCOC(=O)[C@H](CCc1ccccc1)N[C@H]1CS[C@H](c2cccs2)CN(CC(=O)O)C1=O
not listed: [20]
inactive: all other assays above

CN(C)CCC[C@@]1(c2ccc(F)cc2)OCc2cc(C#N)ccc21
not listed: [4] | [17]
inactive: all other assays above

CC/C=C\CCOC(=O)c1ccccc1
not listed: [19] | [20]
inactive: all other assays above

O=c1c(O)c(O)c1=O
not listed: [20]
inactive: all other assays above

Cc1cc(O)c(Cl)cc1C
not listed: [17] | [20]
inactive: all other assays above

CCCCCC(=O)CC
not listed: [4] | [17] | [18] | [19]
inactive: all other assays above

C=CC(C)(CCC=C(C)C)OC(=O)C(C)C (stereo not given)
not listed: [5] | [13] | [20]
inactive: all other assays above

CC(C)(C)C(=O)CC(=O)C(C)(C)C
not listed: [8] | [13] | [17]
inactive: all other assays above
